# The source made the active and inactive calls. No rule for the calls is given here.
# Target: Pantothenate synthetase (Mycobacterium tuberculosis (strain ATCC 25618 / H37Rv)) (UniProt P9WIL5)
# Experiment: Coupled enzyme confirmation of inhibitors against recombinant Mtb PanC (AID 375);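 also: 0% = full reaction with vehicle and 100% = no enzyme background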
# Settings: coupled enzyme assay; at 10 µM, hits give high values
# Sequence of Pantothenate synthetase (Mycobacterium tuberculosis (strain ATCC 25618 / H37Rv)) (P9WIL5 whole entry, looked up): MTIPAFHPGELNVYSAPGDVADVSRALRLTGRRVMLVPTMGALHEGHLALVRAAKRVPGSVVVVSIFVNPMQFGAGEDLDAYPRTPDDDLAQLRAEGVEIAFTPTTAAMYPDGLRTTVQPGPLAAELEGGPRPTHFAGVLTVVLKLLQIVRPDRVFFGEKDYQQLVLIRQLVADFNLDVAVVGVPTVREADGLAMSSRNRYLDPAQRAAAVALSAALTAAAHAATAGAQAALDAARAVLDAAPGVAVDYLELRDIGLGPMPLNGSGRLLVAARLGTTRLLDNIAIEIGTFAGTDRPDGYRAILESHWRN
row,SMILES,inhibition
1,COc1cc(C(=O)N2CCC(c3nc(-c4cccnc4)no3)CC2)cc(OC)c1OC,0% (inactive)
2,O=C(c1ccccc1Br)N1CCN(c2ccccc2)CC1,8% (inactive)
3,O=C(O)C1C2CCC(O2)C1C(=O)Nc1cccc(F)c1 (centres undefined),1% (inactive)
4,CC1(C)CC2CC(C)(CN2S(=O)(=O)c2ccc(N)cc2)C1 (centres undefined),0% (inactive)
5,O=C(NCc1ccccn1)c1cc(-n2cnnc2)ccc1Cl,0% (inactive)
6,CCOc1cc(C2c3c(n[nH]c3C)C(=O)N2c2ccc(Br)cc2)ccc1O (centres undefined),0% (inactive)
7,O=C(CCCCCN1C(=O)CCC1=O)NCc1ccccc1,11% (inactive)
8,CCOc1ccc(S(=O)(=O)N(C)C)cc1-c1nc2c(C(C)(C)C)nn(C)c2c(=O)[nH]1,0% (inactive)
9,Cc1cc(C)cc(NC(=O)N2CCC(c3nc4ccccc4o3)CC2)c1,7% (inactive)
10,O=C(c1ccc(=O)[nH]c1)N(Cc1ccco1)C1(C(=O)NC2CCCC2)CCCCC1,0% (inactive)
11,CC1(c2ccc(OC(F)F)cc2)NC(=O)N(CC(=O)Nc2ccc3c(c2)OCO3)C1=O (centres undefined),3% (inactive)
12,CC(=O)N1c2c(cc(Br)cc2S(=O)(=O)N2CCN(c3ccccn3)CC2)CC1C (centres undefined),0% (inactive)
13,O=C(COC(=O)c1cc(-c2ccco2)nc2ccccc12)NCc1ccc2c(c1)OCO2,0% (inactive)
14,CCOc1ccc(C(c2nnnn2Cc2ccccc2)N2CCN(C(=O)c3ccco3)CC2)cc1 (centres undefined),2% (inactive)
15,O=C(Cn1ncc2c(=O)oc3ccccc3c21)Nc1nc2ccccc2s1,0% (inactive)
16,O=C1NC(c2ccco2)Nc2ccccc21 (centres undefined),0% (inactive)
17,Nc1nonc1-c1noc(CCCCCN2C(=O)c3ccccc3C2=O)n1,4% (inactive)
18,CCN1CCN(c2ncnc3c2oc2nc(C)c4c(c23)CC(C)(C)OC4)CC1,0% (inactive)
19,COc1cccc(NC(=O)c2ccccc2NS(C)(=O)=O)c1,0% (inactive)
20,NS(=O)(=O)c1ccc(NC(=O)N[C@@H](Cc2ccccc2)C(=O)O)cc1,0% (inactive)

row,SMILES,inhibition
1,C=CCn1c(SCC(=O)c2ccccc2)nnc1-c1ccc2c(c1)OCO2,0% (inactive)
2,CC12CN3CC(C)(CN(C1)C3c1ccc(Cl)cc1Cl)C2=O (centres undefined),0% (inactive)
3,COc1ccc2nc(NC(=O)C(NS(=O)(=O)c3cccs3)C(C)C)sc2c1 (centres undefined),0% (inactive)
4,Cn1cc(CN2CCc3ccccc3C2)c2ccccc21,9% (inactive)
5,CC(C)[C@H](NC(=O)OC(C)(C)C)c1nnc(S(=O)(=O)Cc2c(F)cccc2Cl)o1,0% (inactive)
6,CCOC(=O)c1sc(NC(=O)CSc2nnnn2-c2ccccc2)c(C(=O)OCC)c1C,0% (inactive)
7,O=C(COC(=O)c1ccc(Br)o1)Nc1ccc(S(=O)(=O)N2CCCC2)cc1,5% (inactive)
8,Nc1nc(CN2CCN(Cc3ccc4c(c3)OCO4)CC2)nc(Nc2ccccc2)n1,0% (inactive)
9,CC(C)OC(=O)CSc1nc2cccnc2n1C1CCCCC1,4% (inactive)
10,Cc1cccc(NC(=O)c2oc3c(c2C)C(=O)CC(C)(C)C3)n1,9% (inactive)
11,O=C1CN(C(=O)CN2CCCC2)C(c2ccccc2)c2cc(Br)ccc2N1 (centres undefined),0% (inactive)
12,O=c1cc(CSc2nnnn2-c2ccccc2)nc2scc(-c3ccccc3)n12,3% (inactive)
13,O=C(NC1CCCCCC1)C1CCCN(S(=O)(=O)c2cccs2)C1 (centres undefined),0% (inactive)
14,CC(C)(C)C(=O)CNS(=O)(=O)c1ccc(S(=O)(=O)NC2CCCC2)cc1,0% (inactive)
15,O=C1c2ccccc2C(=O)N1CCN1CCCCC1,7% (inactive)
16,CC(C)OC(=O)c1cc(NC(=O)C2C3CCC(O3)C2C(=O)O)cc(C(=O)OC(C)C)c1 (centres undefined),0% (inactive)
17,CCCCc1ccc(NC(=O)COCC)cc1,0% (inactive)
18,C=CCNC(=O)CNS(=O)(=O)c1ccc(F)cc1,2% (inactive)
19,C=CCN1C(=O)C2(/C(=C(\O)c3ccc4c(c3)OCCO4)C(=O)C(=O)N2CCCOC)c2ccccc21 (centres undefined),0% (inactive)

# From PubChem BioAssay
